# About 79,000 compounds went through this panel and 15% of them were active in at least one assay; those are over-represented in the sample as a whole. A number with no mark means an inactive call. Activity calls are given as the source filed them. Cut-off read from the data, not from the text of the source: active = growth inhibition above about 70%; inactive = the rest.
# Tests used:
# [1] = NCI Yeast Anticancer Drug Screen. Data for the rad52 strain (AID 147);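 note: 0% = growth of vehicle-treated control cultures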; details: S. cerevisiae rad52 mutant growth inhibition, stronger effect = higher value
# In short: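 Read-out: growth inhibition versus vehicle-treated controls. Cells were a DNA repair-deficient yeast strain treated with compounds.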
# [2] = NCI Yeast Anticancer Drug Screen. Data for the wt1 strain (AID 149);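 note: 0% = growth of vehicle-treated wt1 cultures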; details: S. cerevisiae wt1 strain (SPY 50644) growth inhibition, stronger effect = higher value
# In short: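 wt1 yeast, compound-treated; % growth inhibition vs vehicle control.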
# [3] = NCI Yeast Anticancer Drug Screen. Data for the rad50EPP+ strain (AID 151);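 note: 0% = growth of vehicle-treated control cultures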; details: S. cerevisiae rad50 mutant strain, stronger effect = higher value
# In short: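 Growth inhibition read against vehicle controls in rad50EPP+ yeast, a strain altered in DNA damage repair, after compound exposure.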
# [4] = NCI Yeast Anticancer Drug Screen. Data for the mgt1 strain (AID 153); details: S. cerevisiae mgt1 mutant growth inhibition, stronger effect = higher value
# In short: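 mgt1 yeast grown with test compound; read-out is growth inhibition versus vehicle-treated cultures.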
# [5] = NCI Yeast Anticancer Drug Screen. Data for the rad50 strain (AID 155);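 note: 0% = growth of vehicle-only cultures of the same strain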; details: S. cerevisiae rad50 strain growth inhibition, stronger effect = higher value
# In short: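 Genetically altered yeast (DNA repair pathway); compound treatment; growth inhibition vs vehicle ctrl.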
# [6] = NCI Yeast Anticancer Drug Screen. Data for the mec2-1 strain (AID 157); details: S. cerevisiae mec2-1 strain, stronger effect = higher value
# In short: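 Yeast mec2-1 mutant treated with compound. Readout: growth inhibition vs vehicle controls.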
# [7] = NCI Yeast Anticancer Drug Screen. Data for the rad14 strain (AID 159);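 note: 0% = growth of vehicle-treated control cultures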; details: S. cerevisiae rad14 strain growth inhibition, stronger effect = higher value
# In short: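 Test compounds were applied to a repair-deficient yeast strain. Its growth was then compared with that of cultures given vehicle alone, and inhibition was expressed relative to those controls.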
# [8] = NCI Yeast Anticancer Drug Screen. Data for the sgs1 mgt1 strain (AID 161);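 note: 0% = growth of cultures given vehicle only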; details: S. cerevisiae sgs1 mgt1 strain, stronger effect = higher value
# In short: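 Genetically altered yeast, compound exposure, growth inhibition relative to vehicle.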
# [9] = NCI Yeast Anticancer Drug Screen. Data for the CLN2oe strain (AID 163);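 note: 0% = growth of vehicle-only control cultures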; details: S. cerevisiae CLN2oe strain, stronger effect = higher value
# In short: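 Read-out: yeast growth inhibition, expressed relative to vehicle-only controls. The strain bears an engineered cell-cycle alteration.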
# [10] = NCI Yeast Anticancer Drug Screen. Data for the cln2 rad14 strain (AID 165);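 note: 0% = growth equal to vehicle treated cultures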; details: S. cerevisiae cln2 rad14 strain, stronger effect = higher value
# In short: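 cln2 rad14 yeast strain; compound exposure; growth inhibition read vs vehicle controls.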
# [11] = NCI Yeast Anticancer Drug Screen. Data for the bub3 strain (AID 167); details: S. cerevisiae bub3 mutant strain, stronger effect = higher value
# In short: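 Yeast carrying a defined mutation is treated with each compound, and growth is compared with that of vehicle-exposed cells to give inhibition.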
# [12] = NCI Yeast Anticancer Drug Screen. Data for the wt2 strain (AID 169);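 note: 0% = growth of vehicle-treated yeast cultures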; details: S. cerevisiae wt2 strain growth inhibition, stronger effect = higher value
# In short: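 Read-out: growth inhibition versus vehicle-treated control cultures after compound exposure of the yeast strain.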
# [13] = NCI Yeast Anticancer Drug Screen. Data for the mlh1 strain (AID 171);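 note: 0% = growth of vehicle-treated control cultures of the same strain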; details: S. cerevisiae mlh1 strain growth inhibition, stronger effect = higher value
# In short: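 Read-out: growth inhibition versus vehicle controls. Strain: engineered yeast with a defined DNA repair or cell cycle defect, compound-treated.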
# [14] = NCI Yeast Anticancer Drug Screen. Data for the sgs1 strain (AID 173);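 note: 0% = growth of vehicle-only control cultures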; details: S. cerevisiae sgs1 mutant, stronger effect = higher value
# In short: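 Read-out: yeast growth inhibition relative to vehicle controls, following compound exposure of a strain with a defined DNA repair/cell cycle alteration.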
# [15] = NCI Yeast Anticancer Drug Screen. Data for the mlh1 rad18 strain (AID 175); details: S. cerevisiae mlh1 rad18 strain growth inhibition, stronger effect = higher value
# In short: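 Yeast w/ defined DNA-repair lesions; compound exposure; growth vs vehicle controls → % inhibition.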
# [16] = NCI Yeast Anticancer Drug Screen. Data for the rad18 strain (AID 177); details: S. cerevisiae rad18 mutant growth inhibition, stronger effect = higher value
# In short: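 Readout: growth inhibition vs vehicle controls. Cells: genetically altered yeast strain, DNA repair defect.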
# [17] = at 5.0 µM (retest, dose inferred, filed as 0.5)
# [18] = at 50.0 µM (retest, dose inferred, filed as 5.0)
smiles,measurement,setting,value
COc1ccc(C(C)c2cc3c(cc2OC(C)O)OCO3)cc1 (stereo not drawn),growth inhibition,[1]; at 1.2 µM,-2%
same,growth inhibition,[1]; at 3.7 µM,-3%
same,growth inhibition,[1]; at 11.0 µM,-1%
same,growth inhibition,[1]; at 33.0 µM,1%
same,growth inhibition,[1]; at 100.0 µM,89% (active)
same,growth inhibition,[2]; at 1.2 µM,-2%
same,growth inhibition,[2]; at 3.7 µM,-3%
same,growth inhibition,[2]; at 11.0 µM,-4%
same,growth inhibition,[2]; at 33.0 µM,-4%
same,growth inhibition,[2]; at 100.0 µM,88% (active)
same,growth inhibition,[3]; at 1.2 µM,0%
same,growth inhibition,[3]; at 3.7 µM,15%
same,growth inhibition,[3]; at 11.0 µM,15%
same,growth inhibition,[3]; at 33.0 µM,33%
same,growth inhibition,[3]; at 100.0 µM,36%
same,growth inhibition,[4]; at 1.2 µM,-3%
same,growth inhibition,[4]; at 3.7 µM,-2%
same,growth inhibition,[4]; at 11.0 µM,-3%
same,growth inhibition,[4]; at 33.0 µM,-2%
same,growth inhibition,[4]; at 100.0 µM,95% (active)
same,growth inhibition,[5]; at 1.2 µM,-6%
same,growth inhibition,[5]; at 3.7 µM,-46%
same,growth inhibition,[5]; [17],4%
same,growth inhibition,[5]; at 11.0 µM,26%
same,growth inhibition,[5]; at 33.0 µM,3%
same,growth inhibition,[5]; [18],11%
same,growth inhibition,[5]; at 50.0 µM,18.8%
same,growth inhibition,[5]; at 100.0 µM,96% (active)
same,growth inhibition,[6]; at 1.2 µM,-3%
same,growth inhibition,[6]; at 3.7 µM,-2%
same,growth inhibition,[6]; [17],3%
same,growth inhibition,[6]; at 11.0 µM,-1%
same,growth inhibition,[6]; at 33.0 µM,-2%
same,growth inhibition,[6]; [18],31%
same,growth inhibition,[6]; at 50.0 µM,0.2%
same,growth inhibition,[6]; at 100.0 µM,87% (active)
same,growth inhibition,[7]; at 1.2 µM,-1%
same,growth inhibition,[7]; at 3.7 µM,-2%
same,growth inhibition,[7]; at 11.0 µM,-1%
same,growth inhibition,[7]; at 33.0 µM,4%
same,growth inhibition,[7]; at 100.0 µM,69%
same,growth inhibition,[8]; [17],2%
same,growth inhibition,[8]; [18],37%
same,growth inhibition,[8]; at 50.0 µM,58.5%
same,growth inhibition,[9]; at 1.2 µM,4%
same,growth inhibition,[9]; at 3.7 µM,1%
same,growth inhibition,[9]; at 11.0 µM,2%
same,growth inhibition,[9]; at 33.0 µM,1%
same,growth inhibition,[9]; at 100.0 µM,38%
same,growth inhibition,[10]; [17],3%
same,growth inhibition,[10]; [18],1%
same,growth inhibition,[10]; at 50.0 µM,-31.5%
same,growth inhibition,[11]; at 1.2 µM,0%
same,growth inhibition,[11]; at 3.7 µM,6%
same,growth inhibition,[11]; [17],7%
same,growth inhibition,[11]; at 11.0 µM,20%
same,growth inhibition,[11]; at 33.0 µM,43%
same,growth inhibition,[11]; [18],52%
same,growth inhibition,[11]; at 50.0 µM,25.4%
same,growth inhibition,[11]; at 100.0 µM,64%
same,growth inhibition,[12]; at 1.2 µM,3%
same,growth inhibition,[12]; at 3.7 µM,-1%
same,growth inhibition,[12]; at 11.0 µM,-2%
same,growth inhibition,[12]; at 33.0 µM,-2%
same,growth inhibition,[12]; at 100.0 µM,32%
same,growth inhibition,[13]; at 1.2 µM,-2%
same,growth inhibition,[13]; at 3.7 µM,-3%
same,growth inhibition,[13]; at 11.0 µM,-1%
same,growth inhibition,[13]; at 33.0 µM,1%
same,growth inhibition,[13]; at 100.0 µM,92% (active)
same,growth inhibition,[14]; at 1.2 µM,-3%
same,growth inhibition,[14]; at 3.7 µM,-1%
same,growth inhibition,[14]; at 11.0 µM,5%
same,growth inhibition,[14]; at 33.0 µM,25%
same,growth inhibition,[14]; at 100.0 µM,92% (active)
same,growth inhibition,[15]; [17],-1%
same,growth inhibition,[15]; [18],52%
same,growth inhibition,[15]; at 50.0 µM,50.6%
same,growth inhibition,[16]; at 1.2 µM,-2%
same,growth inhibition,[16]; at 3.7 µM,4%
same,growth inhibition,[16]; at 11.0 µM,7%
same,growth inhibition,[16]; at 33.0 µM,18%
same,growth inhibition,[16]; at 100.0 µM,90% (active)
